In PubChem BioAssay (EPA / NIEHS):
Active and inactive are the calls of the source. The calls were made as follows: active = hit-call score of the fitted dose curve at least 0.9, where 1 is the maximum; inactive = score below 0.9.

Experiments:
[1] = APR_HepG2_CellCycleArrest_24hr: Apredica 24-hour HepG2 Assay for Cell Cycle Arrest (AID 2282905); conditions: imaging, actives raise or lower the signal;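 also: cell cycle arrest scored as ratio of 2N to 4N nuclear DNA content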
Method in brief: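 Readout: Hoechst 33342 nuclear DNA content by high-content fluorescent imaging, six images/well, 20x. Human HepG2 liver cells, 24 hr compound exposure, 0.39–200 uM, final DMSO 0.5% v/v. Gain or loss fitted relative to DMSO baseline.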

[2] = APR_HepG2_NuclearSize_24hr: Apredica 24-hour HepG2 Assay for Nuclear Size (AID 2282907); conditions: high-content imaging, actives raise or lower the signal
Method in brief: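 Read-out: nuclear diameter from Hoechst 33342 (2 ug/mL) imaging of fixed HepG2 cells, 20x, six fields/well. Compounds ran at 0.39–200 uM for 24 hr, 0.5% DMSO final. Gain or loss was fitted bidirectionally relative to the DMSO baseline.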

[3] = APR_HepG2_CellLoss_24hr: Apredica 24-hour HepG2 Assay for Cell Loss (AID 2282908); conditions: high-content imaging;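 as to AC50: fit in both directions so a hit may be cell loss or gain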
Method in brief: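 Read-out: Hoechst 33342-stained nuclei counted by automated fluorescence imaging after formaldehyde fixation and Triton permeabilization. Ten concentrations, 0.39 to 200 uM, duplicate wells, 0.5% DMSO final. Gain or loss of signal fitted relative to DMSO baseline.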

[4] = APR_HepG2_MicrotubuleCSK_24hr: Apredica 24-hour HepG2 Assay for Microtubule CSK Stabilty (AID 2282909); conditions: HepG2 microtubule cytoskeleton imaging, actives raise or lower the signal
Method in brief: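 Read-out: alpha-tubulin immunofluorescence intensity by automated high-content imaging of fixed HepG2 cells after 24 h compound treatment. Ten concentrations, 0.39 to 200 uM, in duplicate; DMSO 0.5% v/v. Taxol positive control; DMSO-normalized bidirectional curve fitting.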

[5] = APR_HepG2_MitoticArrest_24hr: Apredica 24-hour HepG2 Assay for Mitotic Arrest (AID 2282910); conditions: high-content imaging, actives raise or lower the signal
Method in brief: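 Treatment lasted 24 hr in the human HepG2 line at 0.39–200 uM, solvent held at 0.5% DMSO. Fixed cells were stained with Hoechst 33342 and anti-phospho-histone H3, imaged at 20x, and analysed by gain- or loss-of-signal fitting against DMSO.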

[6] = APR_HepG2_MitoMembPot_24hr: Apredica 24-hour HepG2 Assay for Mitochondrial Membrane Potential (AID 2282911); conditions: imaging, actives raise or lower the signal
Method in brief: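 Human hepatoma HepG2 cultures received ten compound concentrations up to 200 uM for 24 hr. Membrane-potential dye signal, captured by automated fluorescence microscopy, was scored for gain or loss against DMSO controls.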

[7] = APR_HepG2_MitoMass_24hr: Apredica 24-hour HepG2 Assay for Mitochondrial Mass (AID 2282912); conditions: high-content imaging, actives raise or lower the signal
Method in brief: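 HepG2, 24 hr dosing, 10 concentrations 0.39–200 uM in duplicate, DMSO 0.5% final. MitoTracker Red CMXRos 250 nM, 30 min pre-fix; 3.7% formaldehyde fix. Imaging-based fluorescence intensity; gain/loss fit vs DMSO baseline.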

[8] = APR_HepG2_p53Act_24hr: Apredica 24-hour HepG2 Assay for p53 Activation (AID 2282913); conditions: high-content imaging, actives raise or lower the signal;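 also: p53 protein immunofluorescence averaged per cell in HepG2 with Hoechst nuclei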
Method in brief: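 Automated fluorescence imaging quantifies p53 immunostaining in HepG2 cells after a 24 hr exposure (0.39–200 uM, duplicate, 0.5% DMSO). Nuclei are located by Hoechst 33342 staining.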

[9] = APR_HepG2_CellLoss_72hr: Apredica 72-hour HepG2 Assay for Cell Loss (AID 2282915); conditions: high-content imaging
Method in brief: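 HepG2 cells were exposed for 72 hr to compounds at 0.39–200 uM (ten concentrations, duplicate) in 0.5% v/v final DMSO. Nuclei were stained with Hoechst 33342 after 3.7% formaldehyde fixation, imaged at 20x, and counted; fits bidirectional versus DMSO.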

[10] = APR_HepG2_P-H2AX_72hr: Apredica 72-hour HepG2 Assay for H2AX Phosphorylation (AID 2282916); conditions: imaging, actives raise or lower the signal;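 also: phospho-histone H2A.x immunostain intensity per cell marking DNA damage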
Method in brief: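 Readout: phospho-H2A.x immunofluorescence (FITC secondary) plus Hoechst nuclear stain, high-content imaging at 20x, six fields/well. HepG2, 72 hr compound exposure, 0.39–200 uM, final DMSO 0.5% v/v. Gain or loss fitted relative to DMSO baseline.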

[11] = APR_HepG2_MitoMembPot_72hr: Apredica 72-hour HepG2 Assay for Mitochondrial Membrane Potential (AID 2282917); conditions: imaging, actives raise or lower the signal
Method in brief: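 HepG2 cells exposed 72 h to compounds at 0.39–200 uM (0.5% v/v DMSO, duplicates); MitoTracker Red CMXRos 250 nM loaded 30 min before 3.7% formaldehyde fixation, imaged by HCS fluorescence. Bidirectional fit versus DMSO.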

[12] = APR_HepG2_MitoticArrest_72hr: Apredica 72-hour HepG2 Assay for Mitotic Arrest (AID 2282918); conditions: high-content imaging, actives raise or lower the signal
Method in brief: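 Mitotic arrest in HepG2 is scored from phospho-histone H3 staining after 72 hr dosing across 0.39–200 uM, with DMSO at 0.5% v/v. Nuclei are identified by Hoechst 33342 and fluorescence intensity is quantified per cell.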

[13] = APR_HepG2_MicrotubuleCSK_72hr: Apredica 72-hour HepG2 Assay for Microtubule CSK Stabilty (AID 2282919); conditions: HepG2 microtubule cytoskeleton, high-content imaging, actives raise or lower the signal
Method in brief: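 Ten-point dosing (0.39–200 uM, 0.5% DMSO) of HepG2 for 72 hr, with taxol as the cytoskeletal positive control. The cells were formaldehyde-fixed and then stained with alpha-tubulin/Cy5 and Hoechst. Imaging at 20x used a −2 um Z offset for tubulin.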

[14] = APR_HepG2_P-H2AX_24hr: Apredica 24-hour HepG2 Assay for H2AX Phosphorylation (AID 2282920); conditions: high-content imaging, actives raise or lower the signal
Method in brief: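 Signal comes from a FITC-labeled secondary detecting phospho-histone H2A.x in fixed HepG2 cells, quantified by automated imaging at 20x. Dosing ran 24 hr across 0.39–200 uM with 0.5% v/v DMSO.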

[15] = APR_HepG2_StressKinase_72hr: Apredica 72-hour HepG2 Assay for Stress Kinase (AID 2282921); conditions: HepG2 stress kinase (phospho-c-Jun) imaging, actives raise or lower the signal
Method in brief: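 Phospho-c-Jun immunofluorescence measured by high-content imaging at 20x, six fields per well; bidirectional curve fitting against DMSO as baseline. Dosing: 0.39–200 uM, 72 h, 0.5% DMSO final.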

[16] = APR_HepG2_StressKinase_24hr: Apredica 24-hour HepG2 Assay for Stress Kinase (AID 2282922); conditions: HepG2 stress kinase (phospho-c-Jun) imaging, actives raise or lower the signal
Method in brief: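 After 24 hr compound treatment (up to 200 uM, final DMSO 0.5% v/v), HepG2 cells are fixed and multiplex-labeled; phospho-c-Jun intensity is captured by high-content fluorescence imaging and analyzed relative to DMSO.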

[17] = APR_HepG2_p53Act_72hr: Apredica 72-hour HepG2 Assay for p53 Activation (AID 2282923); conditions: high-content imaging, actives raise or lower the signal;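 also: average cellular p53 protein immunofluorescence intensity in HepG2 cells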
Method in brief: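 Readout: p53 immunofluorescence quantified by automated high-content imaging at 20x, six fields per well, nuclei located via Hoechst. Dosing ran 72 hr over ten concentrations from 0.39 to 200 uM; bidirectional curve fitting against DMSO baseline.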

[18] = APR_HepG2_MitoMass_72hr: Apredica 72-hour HepG2 Assay for Mitochondrial Mass (AID 2282924); conditions: high-content imaging, actives raise or lower the signal;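 also: MitoTracker Red CMXRos stain intensity per cell imaged as mitochondrial mass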
Method in brief: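 Steps: treat HepG2 72 hr (0.39–200 uM, duplicate wells); load MitoTracker Red CMXRos, 250 nM, 30 min; fix with 3.7% formaldehyde, permeabilise with 0.5% Triton X-100; capture images, nuclei via Hoechst 33342; fit bidirectionally against DMSO.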

[19] = APR_HepG2_NuclearSize_72hr: Apredica 72-hour HepG2 Assay for Nuclear Size (AID 2282925); conditions: high-content imaging, actives raise or lower the signal
Method in brief: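 Compounds (0.39–200 uM, final DMSO 0.5%) were applied to HepG2 for 72 hr. Cells were then formaldehyde-fixed, permeabilized and labelled with Hoechst 33342. Nuclear diameter was quantified from six images per well.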

[20] = APR_HepG2_CellCycleArrest_72hr: Apredica 72-hour HepG2 Assay for Cell Cycle Arrest (AID 2282914); conditions: high-content imaging, actives raise or lower the signal
Method in brief: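 Cell cycle arrest in HepG2 was scored from nuclear DNA content after 72 hr compound treatment (0.39–200 uM). Activity, either gain or loss, was fitted against the DMSO baseline.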

## CC(C)(O)c1cnn2c(-c3ccc(F)c(-c4c(F)cccc4C#N)c3)cnc2n1
[1]
  outcome: inactive
[2]
  outcome: inactive
[3]
  AC50: 23.4 µM (active)
[4]
  AC50: 89.9 µM (active)
[5]
  AC50: 42.1 µM (active)
[6]
  AC50: 33.1 µM (active)
[7]
  AC50: 81.4 µM (active)
[8]
  outcome: inactive
[9]
  AC50: 23.9 µM (active)
[10]
  AC50: 30.1 µM (active)
[11]
  AC50: 83.9 µM (active)
[12]
  AC50: 25.9 µM (active)
[13]
  AC50: 78.8 µM (active)
[14]
  AC50: 31.4 µM (active)
[15]
  outcome: inactive
[16]
  AC50: 51.5 µM (active)
[17]
  outcome: inactive
[18]
  AC50: 76.1 µM (active)
[19]
  outcome: inactive

## Cc1ccc(N)c(N)c1
[2]
  outcome: inactive
[3]
  outcome: inactive
[4]
  outcome: inactive
[5]
  outcome: inactive
[6]
  outcome: inactive
[7]
  outcome: inactive
[8]
  outcome: inactive
[20]
  outcome: inactive
[9]
  outcome: inactive
[10]
  outcome: inactive
[11]
  outcome: inactive
[12]
  outcome: inactive
[13]
  outcome: inactive
[14]
  outcome: inactive
[15]
  outcome: inactive
[16]
  outcome: inactive
[17]
  outcome: inactive
[18]
  outcome: inactive
[19]
  outcome: inactive

## O=C(O)C1C2CCC(O2)C1C(=O)O (centres undefined)
[2]
  outcome: inactive
[3]
  outcome: inactive
[4]
  outcome: inactive
[5]
  AC50: 26.6 µM (active)
[6]
  outcome: inactive
[7]
  AC50: 41.4 µM (active)
[8]
  AC50: 24.4 µM (active)
[20]
  outcome: inactive
[9]
  AC50: 21.5 µM (active)
[10]
  AC50: 22.2 µM (active)
[11]
  outcome: inactive
[12]
  AC50: 19.6 µM (active)
[13]
  outcome: inactive
[14]
  AC50: 29.4 µM (active)
[15]
  outcome: inactive
[16]
  outcome: inactive
[17]
  AC50: 21.2 µM (active)
[18]
  AC50: 50.2 µM (active)
[19]
  AC50: 36 µM (active)

## [As]#[In]
[2]
  outcome: inactive
[3]
  outcome: inactive
[4]
  outcome: inactive
[5]
  outcome: inactive
[6]
  outcome: inactive
[7]
  outcome: inactive
[8]
  outcome: inactive
[20]
  outcome: inactive
[9]
  outcome: inactive
[10]
  outcome: inactive
[11]
  outcome: inactive
[12]
  outcome: inactive
[13]
  outcome: inactive
[14]
  outcome: inactive
[15]
  outcome: inactive
[16]
  outcome: inactive
[17]
  outcome: inactive
[18]
  outcome: inactive
[19]
  outcome: inactive

## Nc1ccc(Cc2ccc(N)cc2)cc1
[2]
  outcome: inactive
[3]
  outcome: inactive
[4]
  outcome: inactive
[5]
  outcome: inactive
[6]
  outcome: inactive
[7]
  outcome: inactive
[8]
  outcome: inactive
[20]
  outcome: inactive
[9]
  outcome: inactive
[10]
  outcome: inactive
[11]
  outcome: inactive
[12]
  outcome: inactive
[13]
  outcome: inactive
[14]
  outcome: inactive
[15]
  outcome: inactive
[16]
  outcome: inactive
[17]
  outcome: inactive
[18]
  outcome: inactive
[19]
  outcome: inactive

## COP(=S)(OC)SCN1C(=O)c2ccccc2C1=O
[2]
  outcome: inactive
[3]
  outcome: inactive
[4]
  outcome: inactive
[5]
  outcome: inactive
[6]
  outcome: inactive
[7]
  outcome: inactive
[8]
  outcome: inactive
[20]
  outcome: inactive
[9]
  outcome: inactive
[10]
  outcome: inactive
[11]
  outcome: inactive
[12]
  outcome: inactive
[13]
  outcome: inactive
[14]
  outcome: inactive
[15]
  outcome: inactive
[16]
  outcome: inactive
[17]
  outcome: inactive
[18]
  outcome: inactive
[19]
  outcome: inactive
